{"source": "PubChem BioAssay AID686979", "about": "(National Center for Advancing Translational Sciences (NCATS), 2013)", "note": "About 50,000 (12%) of roughly 420,000 compounds were called active. Where a call stands in place of a potency, no number is given. Another 26% or so got no clear call; they are omitted. Calls come from the whole dose curve; as a rule, active = well fitted inhibition curve with a large enough effect; inconclusive = small, poorly fitted or top-dose-only effect; inactive = flat fitted curve, though single readings scatter. Many of the other results were omitted from the sample, so actives are more common in it than they were. Potency is the fitted concentration of half-maximal effect."}
{"assay": "qHTS for Inhibitors of human tyrosyl-DNA phosphodiesterase 1 (TDP1): qHTS in cells in presence of CPT; note: nearly all actives have a fitted effect of over 55% in size", "details": "chicken DT40 Tdp1-/-;hTDP1 cells + 20 nM CPT, ATP luminescence, 48 h; series mostly up to 46.2 µM", "method_in_brief": "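Chicken DT40 Tdp1-/- cells stably complemented with human TDP1 were seeded at 400 cells/well in medium containing 20 nM camptothecin, exposed to pin-transferred compounds, and grown at 37 °C for at least 48 hr. Viability was read as ATP luminescence.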"}
{"smiles": "COC(=O)C(C)Oc1ccc2c(c1)O/C(=C\\c1cccc(Br)c1)C2=O", "note": "(stereo unspecified)", "Potency": "inactive"}
{"smiles": "O=C(CCN1C(=O)/C(=C/c2cccs2)SC1=S)NNC(=O)c1cccc(O)c1", "Potency": "inactive"}
{"smiles": "CC(C)NC(=O)NNc1c(Cl)cncc1Cl", "Potency": "inactive"}
{"smiles": "CCCc1ccc(OCc2ccc(C(=O)N/N=C/c3cccc([N+](=O)[O-])c3)o2)c(OC)c1", "Potency": "8.2 µM (active)"}
{"smiles": "O=C(Nc1cc2c3c(c1)C1CCCC1CN3CC1CCCC21)c1ccc([N+](=O)[O-])cc1", "note": "(stereo unspecified)", "Potency": "inactive"}
{"smiles": "COc1cc(OC)c2c(c1)OC(=O)CC2c1cc(OC)c(OC)c(OC)c1", "note": "(stereo unspecified)", "Potency": "inactive"}
{"smiles": "CCOc1ccc(NC(=O)c2c(NC(=O)Cc3ccccc3)sc3c2CCCCC3)cc1", "Potency": "18.4 µM (active)"}
{"smiles": "O=C(O)c1cc([N+](=O)[O-])c(Nc2cccc3ccccc23)c([N+](=O)[O-])c1", "Potency": "inactive"}
{"smiles": "Cc1ccccc1S(=O)(=O)N1[C@@H](c2cccc(Cl)c2)C(C(=O)OC(C)(C)C)=CC[C@H]1c1ccc(Cl)cc1", "Potency": "20.6 µM (active)"}
{"smiles": "O=S(=O)(c1ccc(F)cc1)N1CC=C(c2ccccc2)CC1", "Potency": "inactive"}
{"smiles": "CN(C)c1ccc(/C=c2\\[nH]c(=O)/c(=C/c3ccc(N(C)C)cc3)[nH]c2=O)cc1", "Potency": "inactive"}
{"smiles": "CN(C)C(=O)CCc1ccc2c3c([nH]c2c1)[C@]1(C)[C@@H](C(=O)N2CCOCC2)C[C@H](CC(=O)NCCc2ccccn2)C(=O)N1CC3", "Potency": "inactive"}
{"smiles": "CC1CC(C)CN(C(=O)CCNC(=O)Cn2cnc3ccccc3c2=O)C1", "note": "(stereo unspecified)", "Potency": "inactive"}
{"smiles": "O=C(CNC(=O)c1ccc(Br)o1)Nc1ccccc1", "Potency": "inactive"}
{"smiles": "O=C(OCCOc1ccccc1F)c1cc(S(=O)(=O)N2CCOCC2)ccc1F", "Potency": "inactive"}
{"smiles": "CC(C)Cn1c(=O)c2ccccc2n2c(CCC(=O)NCc3ccccn3)nnc12", "Potency": "inactive"}
{"smiles": "CC1(C)CC(=O)C=C(c2cccc3c2Oc2ccccc2S3)C1", "Potency": "inactive"}
{"smiles": "CCCCCCNCCn1cnc2c(N)ncnc21", "Potency": "inactive"}
{"smiles": "COc1cccc2cc(-c3nc(Cl)c4c5c(sc4n3)CC(C)CC5)c(=O)oc12", "note": "(stereo unspecified)", "Potency": "inactive"}
{"smiles": "COC(=O)C(C)NC(=O)COc1ccc2ccccc2c1", "note": "(stereo unspecified)", "Potency": "inactive"}
{"smiles": "CCCCNC(=O)CSc1nc2cc3c(cc2c(=O)n1CCCCCC(=O)NCc1ccc2c(c1)OCO2)OCO3", "Potency": "inactive"}
{"smiles": "COc1ccc(C(c2nnnn2Cc2cccs2)N2CCN(c3ccccc3)CC2)cc1OC", "note": "(stereo unspecified)", "Potency": "inactive"}
{"smiles": "COc1ccc(CNC(=O)C[C@H]2C[C@H](C(=O)N3CCOCC3)[C@@]3(CCC4CCCC4)c4[nH]c5ccc(Cl)cc5c4CCN3C2=O)cc1OC", "Potency": "16.4 µM (active)"}
{"smiles": "Cn1nccc1/C=N\\NC(=O)c1ccc(Cl)cc1", "Potency": "inactive"}
{"smiles": "COc1cccc(NC(=O)CN(C)C(C)C(=O)Nc2ccc(C#N)cc2)c1", "note": "(stereo unspecified)", "Potency": "inactive"}
{"smiles": "CCCNC(=O)CCn1cc(-c2ccc(OC)cc2)nc1CCN", "Potency": "inactive"}
{"smiles": "CN(C(=O)c1cccc(NC(=O)Cc2ccc(NC(=O)C3CCCN(C(=O)C4CC4)C3)cc2)c1)C1CC1", "note": "(stereo unspecified)", "Potency": "inactive"}
{"smiles": "Cc1nc2scc(-c3cccs3)c2c(=O)n1N", "Potency": "inactive"}
{"smiles": "O=C(Nc1cccnc1Cl)c1cc(-c2cccc(Cl)c2)on1", "Potency": "inactive"}
{"smiles": "CC1CC(C)CN(S(=O)(=O)c2cccc(C(=O)N3C(=O)c4cccc(N)c4C3=O)c2)C1", "note": "(stereo unspecified)", "Potency": "inactive"}
{"smiles": "CCn1c(O)c2ccc(C(=O)N=NC(=O)c3cccnc3)cc2c1O", "Potency": "inactive"}
{"smiles": "O=C(NC1CCCC1)C(c1c(F)cccc1Cl)N(C(=O)c1csnn1)C1CC1", "note": "(stereo unspecified)", "Potency": "inactive"}
{"smiles": "COP1(=O)C[C@@H](O)[C@@H](O)[C@@H](COCc2ccccc2)O1", "note": "(stereo partly specified)", "Potency": "inactive"}
{"smiles": "CC1CCN(C(=O)/C(=C\\c2ccccc2F)NC(=O)c2ccccc2)CC1", "Potency": "inactive"}
{"smiles": "C=CCCC(=O)Nc1nc(C)c(-c2csc(Nc3ccc(Cl)cc3)n2)s1", "Potency": "11.6 µM (active)"}
{"smiles": "Cc1ccc(S(=O)(=O)N2CCN(C)CC2)cc1C(=O)NC1CCCCC1", "Potency": "inactive"}
{"smiles": "CC(C)c1c(C(=O)N/N=C/c2ccc(-c3ccccc3)cc2)nnn1-c1nonc1N", "Potency": "inactive"}
{"smiles": "COc1ccc(S(=O)(=O)Nc2ccccc2C(=O)N2CCCC2)cc1C", "Potency": "inactive"}
{"smiles": "Cc1c(Cl)cccc1NC(=O)NCCCN1CCCC1=O", "Potency": "inactive"}
{"smiles": "COc1ccc(C)cc1NC(=O)CN(C)S(=O)(=O)c1ccc2c(c1)n(C)c(=O)c(=O)n2C", "Potency": "inactive"}
{"smiles": "Cc1ccc(S(=O)(=O)Nc2ccccc2CNc2c(C)n(C)n(-c3ccccc3)c2=O)cc1", "Potency": "inactive"}
{"smiles": "COc1ccc2c(c1)C(=C(C#N)C#N)C(=O)N2CCc1ccccc1", "Potency": "3.66 µM (active)"}
{"smiles": "CN1CC(O)c2cc(N=NC(N)=O)c(O)cc21", "note": "(stereo unspecified)", "Potency": "inactive"}
{"smiles": "COc1ccc(N(CC(=O)Nc2ccc(F)c(F)c2)S(=O)(=O)c2c(C)[nH]c(=O)[nH]c2=O)cc1", "Potency": "inactive"}
{"smiles": "COc1cc(CCC(=O)N2CCN(c3ccccc3Cl)CC2)cc(OC)c1OC", "Potency": "11.6 µM (active)"}
{"smiles": "CC(C)NC(=S)N1CCN(C(c2ccccc2)c2ccccc2)CC1", "Potency": "29.1 µM (active)"}
{"smiles": "C=C(C)COc1ccc(-c2ncncc2-c2ccc(OC)cc2)c(O)c1", "Potency": "inactive"}
{"smiles": "CC(=O)Oc1cc2c(C(=O)NCCN3CCOCC3)c(C)oc2c2ccccc12", "Potency": "18.4 µM (active)"}
{"smiles": "Cc1c(Cl)c([N+](=O)[O-])nn1Cc1ccc(C(=O)N/N=C\\c2cc(Cl)ccc2O)o1", "Potency": "3.66 µM (active)"}
{"smiles": "CCN(CC)Cc1cc(C(C)=O)ccc1O", "Potency": "inactive"}
{"smiles": "COC(=O)c1c(C)oc2ccc(N(C(=O)Oc3ccccc3)S(=O)(=O)c3ccccc3)cc12", "Potency": "20.6 µM (active)"}
{"smiles": "Cc1cccc(N2CC(C)Cn3c2nc2c3c(=O)n(CC(=O)OCc3ccccc3)c(=O)n2C)c1", "note": "(stereo unspecified)", "Potency": "23.1 µM (active)"}
{"smiles": "Cc1ccc(C(=O)NNC(=O)CSc2nnc3ccccn23)cc1", "Potency": "inactive"}
{"smiles": "O=C(NCc1ccccc1)c1ccc(S(=O)(=O)Nc2cccc(C(F)(F)F)c2)cc1", "Potency": "inactive"}
{"smiles": "COc1ccccc1NC(=O)N(O)C1(C#N)CCCCC1", "Potency": "inactive"}
{"smiles": "O=C1NC(Nc2nc3ccccc3s2)(C(F)(F)F)C(=O)N1C1CCCCC1", "note": "(stereo unspecified)", "Potency": "25.9 µM (active)"}
{"smiles": "CC[C@]12c3[nH]c4ccc(Cl)cc4c3CCN1C(=O)[C@@H](CC(=O)NCCN1CCOCC1)C[C@@H]2C(=O)N1CCN(C(=O)C2CC2)CC1", "Potency": "inactive"}
{"smiles": "CCN(CC)S(=O)(=O)c1ccc(N2CCOCC2)c(NC(=O)C2COc3ccccc3O2)c1", "note": "(stereo unspecified)", "Potency": "18.4 µM (active)"}
{"smiles": "O=C(N/N=C\\c1ccc(Br)cc1)c1ccc(Cn2cccn2)o1", "Potency": "inactive"}
{"smiles": "CC(CCN1CCN=C1N(C)C)c1ccccc1", "note": "(stereo unspecified)", "Potency": "inactive"}
{"smiles": "Cc1nc2ccccc2n1CC(=O)N/N=C/c1cccnc1", "Potency": "inactive"}
{"smiles": "Cc1ccc(CC2CC(=O)N(c3cc(C)ccc3C)C2=O)cc1", "note": "(stereo unspecified)", "Potency": "inactive"}
{"smiles": "O=P(O)(O)OC[C@H](O)CO", "Potency": "inactive"}
{"smiles": "COC(OC)c1ccnc(SCc2ccccc2Cl)n1", "Potency": "inactive"}
{"smiles": "O=C(N=C1SC2CS(=O)(=O)CC2N1Cc1ccccc1)c1ccccc1", "note": "(stereo unspecified)", "Potency": "inactive"}
{"smiles": "NNC(=O)c1nnn(-c2nonc2N)c1CN1CCCC1", "Potency": "inactive"}
{"smiles": "CCOC(=O)c1cnc2c(C)cc(Cl)cc2c1NCCc1ccc(OC)c(OC)c1", "Potency": "inactive"}
{"smiles": "Cc1nnc(NC(=O)/C=C/c2ccco2)s1", "Potency": "inactive"}
{"smiles": "O=C(OCC1OC(Oc2ccc(O)cc2)C(O)C(O)C1O)c1ccccc1", "note": "(stereo unspecified)", "Potency": "inactive"}
{"smiles": "CCCSc1nsc(N)n1", "Potency": "inactive"}
{"smiles": "Cc1ccc2nc3c(cc(C(=O)NC4CCCCC4)c(=N)n3C(C)C)c(=O)n2c1", "Potency": "inactive"}
{"smiles": "CC(CNc1ccc([N+](=O)[O-])c2cccnc12)Nc1c([N+](=O)[O-])cc(C(F)(F)F)cc1[N+](=O)[O-]", "note": "(stereo unspecified)", "Potency": "inactive"}
{"smiles": "CNc1nc(=O)n(C2CCCO2)cc1C", "note": "(stereo unspecified)", "Potency": "inactive"}
{"smiles": "COc1ccc(-c2nc3c(s2)CCc2onc(-c4ccc(OC)cc4)c2-3)cc1", "Potency": "20.6 µM (active)"}
{"smiles": "CCC(C)(C)NC(=O)C1c2ccccc2Oc2ccccc21", "Potency": "inactive"}
{"smiles": "COCCn1c(C)cc(C(=O)CSc2ncnc3sc4c(c23)CCC4)c1C", "Potency": "inactive"}
{"smiles": "Cc1cc(C)cc(C(=O)NC(CC(N)=O)c2ccc(N3CCC(N4CCCCC4)CC3)c([N+](=O)[O-])c2)c1", "note": "(stereo unspecified)", "Potency": "inactive"}
{"smiles": "CC(C)(C)c1nnc(NC(=O)C2c3ccccc3Oc3ccccc32)s1", "Potency": "23.1 µM (active)"}
{"smiles": "Cc1ccc(C(=O)NC(=S)Nc2ccc(N3CCOCC3)cc2)cc1", "Potency": "inactive"}
{"smiles": "O=C(COc1ccccc1F)Nc1ccc(C(=O)OCc2cc(=O)n3nc(C4CC4)sc3n2)cc1", "Potency": "inactive"}
{"smiles": "COc1ccc(-c2nc3nc(C)cc(C)n3c2Nc2c(C)cccc2C)cc1", "Potency": "16.4 µM (active)"}
{"smiles": "CCOc1ccc(C(=O)NCC(=O)N2CCCCCCC2)cc1OCC", "Potency": "inactive"}
{"smiles": "CCCNC(=O)C1(C)CCN(C(=O)c2ccccc2OC(F)(F)F)C1", "note": "(stereo unspecified)", "Potency": "inactive"}
{"smiles": "CC(=O)NC(=O)c1ccccc1O", "Potency": "inactive"}
{"smiles": "COc1ccc(Nc2cc(Cl)ccc2C(=O)O)cn1", "Potency": "inactive"}
{"smiles": "Cc1cccc(NC(=O)/C(=C\\c2ccco2)NC(=O)c2ccccc2)c1", "Potency": "inactive"}
{"smiles": "COc1cccc(/C=C2\\C=C(c3ccc(C)cc3)OC2=O)c1OC(C)=O", "Potency": "inactive"}
{"smiles": "O=C(Oc1ccc(Br)cc1C(=S)N1CCOCC1)c1cccc([N+](=O)[O-])c1", "Potency": "inactive"}
{"smiles": "COc1ccc(N2CCN(C(=O)[C@@H](NC(=O)c3cc(OC)cc(OC)c3)C(C)C)CC2)cc1", "Potency": "14.6 µM (active)"}
{"smiles": "CCCCC(NS(=O)(=O)c1ccc(C)cc1)C(=O)Oc1ccc2c3c(c(=O)oc2c1)CCC3", "note": "(stereo unspecified)", "Potency": "inactive"}
{"smiles": "C/C(=N/NC(=O)C1COc2ccccc2O1)c1ccco1", "note": "(stereo unspecified)", "Potency": "inactive"}
{"smiles": "COc1ccc(CCNC(=O)NS(=O)(=O)c2ccc(C)cc2)cc1OC", "Potency": "inactive"}
{"smiles": "Cc1nc2ccccc2n1CC(O)c1ccccc1", "note": "(stereo unspecified)", "Potency": "inactive"}
{"smiles": "Cc1cc(C)c(C(N)=O)c(Cl)n1", "Potency": "inactive"}
{"smiles": "CCCc1nn2c(=O)cc(COC(=O)c3ccc(NC(=O)COc4ccc(F)cc4)cc3)nc2s1", "Potency": "inactive"}
{"smiles": "Cc1ccc(CNC(=O)C2CCN(S(=O)(=O)c3ccc4nc5c(c(C(=O)O)c4c3)CC(C)CC5)CC2)cc1", "note": "(stereo unspecified)", "Potency": "inactive"}
